Screens as filed in PubChem BioAssay.
Only some compounds are listed: those with a hit (about 32% of all), similar ones and a draw of the others.
CYP2C19 act: cytochrome P450 2C19 (human) activation | P33261 | recombinant CYP2C19, luciferin-H EGE luminescence; hits give high values; 0 = fully inhibited enzyme, 1 = untreated enzyme | 96,000 tested, under 10 active | activation factor at 5 µM;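 active = activation factor of at least 2 at 5 µM in the primary screen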
Target sequence (P33261 whole entry, looked up): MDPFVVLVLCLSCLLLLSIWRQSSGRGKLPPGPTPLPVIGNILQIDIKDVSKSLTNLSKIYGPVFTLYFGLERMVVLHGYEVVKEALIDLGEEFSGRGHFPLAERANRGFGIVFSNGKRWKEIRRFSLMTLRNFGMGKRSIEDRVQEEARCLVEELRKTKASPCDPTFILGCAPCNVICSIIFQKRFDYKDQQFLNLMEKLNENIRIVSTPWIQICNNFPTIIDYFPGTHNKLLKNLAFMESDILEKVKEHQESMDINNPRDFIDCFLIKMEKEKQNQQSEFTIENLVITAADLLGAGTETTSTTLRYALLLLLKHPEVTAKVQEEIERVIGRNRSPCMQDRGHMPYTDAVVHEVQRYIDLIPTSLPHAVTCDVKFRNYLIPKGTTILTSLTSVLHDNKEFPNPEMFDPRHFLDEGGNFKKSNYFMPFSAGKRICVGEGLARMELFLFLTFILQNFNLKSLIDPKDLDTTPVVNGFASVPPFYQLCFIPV
PostGolgi yeast: growth inhibition of a yeast mutant, post-Golgi transport screen; 98,000 tested, 0.9% active; post-Golgi transport phenotypic cell assay; inhibition, % at 10 µM; AID 739;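 note: yeast cells grown in 1536-well plates; yeast grown about 18 h at 30C before absorbance read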
PostGolgi ctrl: inhibits growth of the yeast control strain; inhibition, % at 10 µM; 98,000 tested, 5% active; efflux-deficient yeast background strain, growth absorbance A615, 16 h; AID 738
CYP2C9 activ: CYP2C9 (human) activation. 96,000 tested, 1.4% active. recombinant CYP2C9, luciferin-H conversion, luminescence; hits give high values; factor 1 = untreated enzyme, 0 = blocked. P11712. activation factor at 5 µM;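 active = activation factor of 2 or more for CYP2C9 at a 5 µM dose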
CYP2C9 inh: inhibitors of human CYP2C9; P11712; CYP2C9 Supersomes, luciferin-H conversion, luminescence; inhibition, % at 5 µM; 96,000 tested, 20% active;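 active = blocking of liver enzyme CYP2C9 beyond about 50% at 5 µM, limit read from the data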
CYP2C19 inhib: blocks human cytochrome P450 2C19 | inhibition, % at 5 µM | CYP2C19 Supersomes, luciferin-H EGE luminescence, 30 min | 96,000 tested, 21% active | P33261 | AID 778;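 active = CYP2C19 inhibition above a set limit at 5 µM in the primary screen, cut at about 50% in these data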
Numbers stand for hits; i = inactive; nt = no result shown. Cut-off read from the data, not from the text of the source, unless noted: active = inhibition above about 30%; inactive = the rest.

SMILES	CYP2C19 act	PostGolgi yeast	PostGolgi ctrl	CYP2C9 activ	CYP2C9 inh	CYP2C19 inhib
Cc1c(Cl)cccc1NC(=S)NN1CCOCC1	i	i	i	i	i	67
COc1ccc(CN2CCN(S(=O)(=O)c3ccccc3)CC2)cc1Br	i	i	i	i	96.4	98.6
COCCCNC(=O)CCn1c(=O)c2ccccc2n(CC(=O)Nc2ccc(C)cc2C)c1=O	i	i	i	i	66.8	78.0
CC(C)c1nc2ccccc2c2nnc(SCC(=O)NCc3ccco3)n12	i	i	i	i	76	98
C=CCNC(=O)c1onc(CSc2ccc(Cl)cc2)c1C(=O)O	i	i	i	i	73.4	i
COCCNC(=O)c1ccc(C)c(S(=O)(=O)Nc2ccc(C)cc2)c1	i	i	i	i	i	i
O=S(=O)(Nc1ccc(-c2csc(-c3ccccc3)n2)cc1)c1ccc(F)cc1	i	i	i	i	97	i
Cc1ccc(S(=O)(=O)N2CCN(CC(=O)NC(=O)NCc3ccccc3)CC2)cc1C	i	i	i	i	i	i
COc1ccccc1NC(=O)c1ccccc1-c1nc(-c2ccccc2OC)no1	i	i	i	i	78	64
CCOC(=O)c1c(C)cc(C)n2c1nc1ccccc12	i	i	i	i	i	i
Cn1c(=O)oc2cc(S(=O)(=O)NC(Cc3ccccc3)C(=O)N3CCCCC3)ccc21 (configuration not stated)	i	i	i	i	i	i
CCc1ccccc1NC(=O)CSc1nnc([C@@H]2CCCN2C(=O)OC(C)(C)C)o1	i	i	i	i	i	i
O=C(NCCCn1ccnc1)c1csc2ccccc12	i	i	i	i	87	87
CC(C)CNC(=O)COC(=O)c1ccc(Cl)c(S(N)(=O)=O)c1	i	i	i	i	i	i
c1cn2c(NC3CCCC3)c(-c3ccc(N4CCOCC4)cc3)nc2cn1	i	i	i	i	98	95
COc1ccc(CN2CCSCC2)cc1C	i	i	i	i	i	i
COc1ccc(Cl)cc1NC(=O)CCn1cnc2ccccc2c1=O	i	i	i	2.3	i	66.1
CC(C)=CC(=O)NCc1c(Cl)cccc1-n1cccc1	i	i	i	i	i	i
COC(=O)c1ccccc1NC=C1C(=O)OC2(CCCCC2)OC1=O	i	i	i	i	i	i
CC(CCc1ccco1)NC(=O)Cn1ncc2c1-c1ccccc1OC2 (configuration not stated)	i	i	i	i	67	80
Cc1ccc(NC(=S)N/N=C/c2ccc(Cl)c([N+](=O)[O-])c2)cc1	i	i	i	i	56	i
CN(C)c1nc(N)nc(CSc2nnnn2-c2ccc(F)cc2)n1	i	i	i	i	i	76.5
Nc1ccc(Cc2nc3c(ccc4ccccc43)[nH]2)cc1	i	i	i	i	i	86
COc1ccc(C(=O)n2nc(-c3ccccc3)nc2N)cc1OC	i	i	i	i	i	i
COc1ccc(OC)c(S(=O)(=O)Nc2ccc(C)c(C)c2)c1	i	i	i	i	84	99
SMILES	CYP2C19 act	PostGolgi yeast	PostGolgi ctrl	CYP2C9 activ	CYP2C9 inh	CYP2C19 inhib
CC(C)(C)NC(=O)CSC(=Nc1ccc(F)cc1)NC#N	i	i	i	i	i	72
Cc1ccccc1OCC(=O)Nc1sc(C(=O)Nc2cccc(C)c2C)c(C)c1C#N	i	i	i	i	i	i
COc1ccc(-c2noc(N3CCC(C(=O)N4CCN(c5ccccn5)CC4)CC3)n2)cc1	i	i	i	i	i	i
CC(=O)Nc1ccc(-c2nnc(SCC(=O)n3c4c(c5ccccc53)CCCC4)n2C)cc1	i	i	i	i	i	i
c1cncc(CNc2c3c(nc4nnnn24)CCCC3)c1	i	i	i	i	i	68.0
CN(C)C(CN1C(=O)C2CC=CCC2C1=O)c1cn(C)c2ccccc12 (configuration not stated)	i	i	i	i	i	i
O=C(CN1C(=O)C2CC=CCC2C1=O)NC1CCCc2ccccc21 (configuration not stated)	i	i	i	i	i	i
CCn1c(-c2cccc(Br)c2)n[nH]c1=S	i	i	i	i	i	76
COc1ccc(NS(=O)(=O)c2ccc(OCC(=O)N3CCCC3)cc2)cc1	i	i	i	i	i	i
COc1ccccc1CC(=O)N1CCCc2ccccc21	i	i	i	2.6	i	67
Cc1ccc(-c2nnn(CC(=O)N(Cc3ccccc3)C(C(=O)NC3CCCC3)c3ccncc3)n2)o1 (configuration not stated)	i	i	i	i	55	i
CC(C)c1ccc(O)c(NC(=O)c2cccnc2)c1	i	i	i	i	i	70
COc1ccc2nc(NC(=O)CN(c3ccc(C)cc3)S(=O)(=O)c3c(C)nn(C)c3C)sc2c1	i	i	50	i	68	i
Cc1nnc2ccc(N3CCN(C(=O)c4ccccc4)CC3)nn12	i	i	i	i	i	i
